# Compound activity as filed in PubChem BioAssay.
# PG9 binder: binds the HIV-1 gp120 antibody PG9. TR-FRET gp120-PG9 antibody binding. inhibition, % at 6.7 µM. 0.43% of 360,000 active. AID 624416; in the data active means inhibition above about 8.5%
# Exocytosis inh: blocks lytic granule exocytosis; TALL-104 LAMP-1 surface exposure, flow cytometry; cells stimulated with thapsigargin and PMA; inhibition, % at 10 µM; AID 651702; 0.66% of 360,000 active;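 active means inhibition above about 55%, limit read from the data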
# NR1D1 modulator: modulates human Rev-erb alpha binding to DNA; activity, % at 10 µM; Rev-erbα–FITC-DNA binding, fluorescence polarization, 90 min; 0.79% of 370,000 active;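 active means activity above about 14%, limit read from the data; passing the limit was not always enough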;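 further: 0% = DMSO wells with 35 nM protein and 100% = DMSO wells with 750 nM protein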
# Target sequence (P20393 whole entry, looked up): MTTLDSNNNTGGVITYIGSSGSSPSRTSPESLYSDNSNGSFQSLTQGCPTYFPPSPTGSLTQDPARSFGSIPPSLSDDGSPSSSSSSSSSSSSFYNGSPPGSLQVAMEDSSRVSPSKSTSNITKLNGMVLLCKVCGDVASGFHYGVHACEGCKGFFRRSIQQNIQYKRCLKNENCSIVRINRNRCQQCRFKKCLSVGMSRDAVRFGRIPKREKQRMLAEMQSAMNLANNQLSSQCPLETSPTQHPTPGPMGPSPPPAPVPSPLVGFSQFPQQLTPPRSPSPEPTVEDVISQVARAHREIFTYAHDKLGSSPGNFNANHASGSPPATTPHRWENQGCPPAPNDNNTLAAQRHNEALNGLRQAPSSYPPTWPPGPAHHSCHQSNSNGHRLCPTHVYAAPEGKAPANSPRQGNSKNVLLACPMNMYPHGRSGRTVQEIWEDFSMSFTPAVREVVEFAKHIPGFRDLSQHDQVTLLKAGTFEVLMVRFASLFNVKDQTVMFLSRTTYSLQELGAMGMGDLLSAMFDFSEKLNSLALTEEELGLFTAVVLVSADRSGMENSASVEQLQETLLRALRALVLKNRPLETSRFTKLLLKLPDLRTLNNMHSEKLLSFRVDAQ
# ABCB6 inh MLPCN: blocks the human ABCB6 transporter; AID 602162; fluorescence ratio to DMSO, % at 10 µM; K562-ABCB6 porphyrin accumulation, flow cytometry, 1 h; hits give low values; 0.19% of 360,000 active; Q9NP58;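 active means fluorescence ratio to DMSO below 75%, the collection mean minus 3 SD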;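 further: signal is porphyrin accumulated inside mitochondria; 100% equals median channel fluorescence of DMSO control wells; lower ratio means ABCB6 inhibition with less porphyrin fluorescence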
# VLA-4 inh: inhibition in a human VLA-4 binding assay; inhibition, % (about 7 µM as worked out from the volumes in the protocol); VLA-4 expressing cells, ligand binding flow cytometry; P13612; 0.2% of 330,000 active; in the data active means inhibition above about 50%
# VLA-4 allo CP: human VLA-4 allosteric modulation in cherry picked compounds; 2% of 1,300 active; U937 cells, HUTS-21 LIBS mAb binding, flow cytometry; LDV ligand present at threefold Kd; inhibition, % at 6.7 µM; shares compounds with VLA-4 inh; AID 2813; in the data active means inhibition above about 40%;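 further: 0% = ligand without compound and 100% = no ligand background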
# Active calls of the source: *; · = not tested or not shown. Hits are enriched below; roughly 2% of the tested compounds scored in any of these assays.
SMILES,PG9 binder,Exocytosis inh,NR1D1 modulator,ABCB6 inh MLPCN,VLA-4 inh,VLA-4 allo CP
Cc1ccc2c(c1)N(CC(=O)NCC(C)c1ccccc1)C(=O)c1cccnc1O2 (stereo not drawn),-2,1,2,102,53*,3
O=C(O)CCc1nc(-c2ccccc2)c(-c2ccccc2)o1,·,·,6,·,51*,-1
Cc1nn(-c2cc(N3CCOCC3)ccc2N)c(=O)c2ccccc12,-2,4,-4,97,64*,1
O=S1(=O)c2ccc(Br)cc2OC[C@H](Cc2ccccc2)N1Cc1cn(Cc2ccc(Br)cc2)nn1,·,·,-1,·,·,·
CCn1cc(C(=O)NCCc2ccc(OC)cc2)c(=O)c2ccc(C)nc21,1,-5,10,97,-18,·
N#Cc1c(N2CCCC2)nc(N)c2c(N)nc(N3CCCC3)cc12,-7,60*,-36,116,5,·
CCN(C[C@H]1N[C@@](Cc2ccccc2)(C(=O)OC)[C@H]2C(=O)N(Cc3ccccc3)C(=O)[C@@H]12)S(=O)(=O)c1ccc(OC(F)(F)F)cc1,0,-4,-3,91,-9,-1
O=C(NCc1ccco1)C1CCCN(S(=O)(=O)c2ccc([N+](=O)[O-])cc2)C1 (stereo not drawn),·,·,-5,·,·,·
O=C(NCCc1ccccc1)c1cc(-c2ccccc2)c(N2CCOCC2)s1,2,-2,-1,96,-13,·
Cc1cc2cc(CN(Cc3ccc4c(c3)OCO4)C(=O)c3cnccn3)c3nnnn3c2cc1C,1,0,6,90,5,·
CCOC(=O)N1CCN(S(=O)(=O)c2ccc(C(=O)N(CCN(C)C)c3nc4ccc(CC)cc4s3)cc2)CC1,-1,1,0,100,8,·
O=C(c1ccco1)N1CCN(C(=O)c2cc(-c3ccccn3)nc3ccc(Cl)cc23)CC1,0,0,-6,98,-8,-10
CCCCc1ccc(NC(=S)NCCc2ccc(F)cc2)cc1,-1,35,5,108,41,-4
Nc1c(C(=O)N2CCN(CCc3ccccc3)CC2)cnn1-c1ccccc1,·,·,-6,·,·,·
N#Cc1ccccc1Cn1cc(/C=C/[N+](=O)[O-])c2ccccc21,-1,61*,3,100,42,31
CCNC(=O)OCCN1C(=O)CCC12CCC(c1ccc(Cl)cc1)CC2 (stereo not drawn),·,·,4,·,·,·
Cc1cc2cccc(C)c2nc1SCC(=O)NNC(=O)c1ccco1,1,0,5,97,6,·
COc1ccc2c(c1)[nH]c1c(=O)n(CC3CCCO3)cnc12 (stereo not drawn),1,-4,2,92,-13,·
C[C@H](CCC(=O)O)[C@H]1CCC2C3C(CC[C@@]21C)[C@@]1(C)CC[C@@H](O)C[C@H]1C[C@H]3O (stereo partly drawn),·,·,-2,·,·,·
CN(CCOC(=O)CC1C=CCC1)C1CN(Cc2cn(Cc3ccccc3Cl)nn2)S(=O)(=O)C1 (stereo not drawn),·,·,-2,·,·,·
CCCC[C@H](C(=O)N(C)c1cccc(OC)c1)[C@@H](O)c1ccc2ccccc2c1,·,·,4,·,·,·
CCCNC(=O)Cn1c(=O)oc2cc(S(=O)(=O)N3CCCC3)ccc21,1,10,3,100,57*,-3
N#C/C(=C/c1ccc(N2CCOCC2)o1)c1ccc(Br)cc1,2,67*,4,363,-289,·
CC(C)C(NS(=O)(=O)c1ccc2c(c1)C(C)(C)C(=O)N2C)C(=O)NCc1ccccc1Cl (stereo not drawn),0,1,-2,106,74*,-15
C/C(=N\NC(=O)Cc1c(C)[nH][nH]c1=O)c1ccc2ccccc2c1,-2,·,-3,·,61*,-16
SMILES,PG9 binder,Exocytosis inh,NR1D1 modulator,ABCB6 inh MLPCN,VLA-4 inh,VLA-4 allo CP
Cc1cc(C)cc(N(CC(=O)Nc2cc(C)ccc2C)S(=O)(=O)c2c(C)[nH]c(=O)[nH]c2=O)c1,0,-2,2,99,5,2
Cc1ccnc(NC(=S)N2CCC(Nc3cccc(C(F)(F)F)c3)CC2)c1,·,·,-6,·,·,·
COc1ccc(-c2cccc(C3CC=CC4C3C(=O)N(Cc3ccccc3)C4c3ccc4ccccc4c3)c2)cc1 (stereo not drawn),3,-7,-1,81,5,·
Clc1ccc(OCCOc2ccc(Br)nc2Br)c(Cl)c1,·,·,3,·,·,·
Cc1cccc(C(=O)Nc2nc3ncccn3c2-c2ccc(C(F)(F)F)cc2)c1,·,·,0,·,·,·
CCCc1cc(=O)[nH]c(-n2[nH]c3c(c2=O)CCCC3)n1,-3,1,-8,99,-6,3
O=C(O)c1cnn(-c2nc(-c3ccc(F)cc3)cs2)c1C(F)(F)F,4,-4,2,102,17,·
CCOc1cc(C(=O)N/N=C/C(Br)=C/c2ccccc2)cc(OCC)c1OCC,-3,1,-5,106,51*,18
Cc1ccc(S(=O)(=O)N(C)c2ccc(OCc3cccc(C)c3)cc2)cc1,-2,-2,0,99,1,·
Cc1cccc(NC(=O)CSCC(=O)N(C)CCOc2ccc(Cl)cc2)c1,0,-6,0,96,52*,-2
C=CCn1c(SCC(=O)Nc2ccccc2OC)nnc1-c1ccco1,1,·,3,·,·,·
O=c1cc(-c2ccccc2)oc2cc(O)ccc12,2,-3,2,97,·,·
COC(=O)C1=C(NC(=O)COc2ccc3ccccc3c2)CCS1,1,3,3,99,41,-13
COc1ccc2c(COC(=O)c3cccc(S(=O)(=O)NCC(C)C)c3)cc(=O)oc2c1,1,16,3,92,-2,·
COc1cccc(C(=O)O/N=C(\N)c2ccc(C)cc2)c1,1,18,3,95,42,-22
CCOC(=O)c1cc(CC)sc1NC(=O)C(c1ccccc1)c1ccccc1,-2,0,1,143,-13,-7
Cc1ccccc1-n1c(SCC(=O)N2CCN(c3ccccc3)CC2)nnc1-c1ccncc1,0,-1,0,101,50*,3
COC(=O)[C@]12C[C@H](CC(=O)NCc3cccc4ccccc34)C(=O)N(Cc3ccc4c(c3)OCO4)C1=C[C@H](COCc1ccccc1)O[C@@H]2C,0,·,3,·,·,·
CC(NCc1ccco1)C(=O)N1CCN(c2cccc(C(F)(F)F)c2)CC1 (stereo not drawn),·,·,0,·,·,·
Cc1cc(C(=O)CN2CCCC(C)C2)c(C)n1-c1ccc(F)cc1 (stereo not drawn),1,-12,-6,102,42,-10
CCc1ccc(S(=O)(=O)/N=C2/C=C(Sc3ncn[nH]3)C(=O)c3ccccc32)cc1,·,98*,·,98,-201,·
COc1ccc(C2c3ccc4ccccc4c3Oc3ncn(CCCN(C)C)c(=N)c32)cc1 (stereo not drawn),0,1,8,108,45,27
CN1C(=O)C(C)(C)c2cc(S(=O)(=O)NCc3ccc(Cl)cc3)ccc21,-2,2,3,103,0,0
Cc1c(NC(=O)COC(=O)C(c2ccc(Cl)cc2)C(C)C)c(=O)n(-c2ccccc2)n1C (stereo not drawn),-2,1,1,97,-7,·
OC(COc1ccccc1)CN1CCN(C(c2ccccc2)c2ccccc2)CC1 (stereo not drawn),0,18,-2,98,-11,·
O=C(OCc1cc2ccccc2[nH]c1=O)c1ccc([N+](=O)[O-])cc1,-3,-1,-12,94,-1,·
